Data: PubChem BioAssay (Tox21)
Results filed as inconclusive are left out. Activity calls are given as the source filed them. Calls come from the whole dose curve; as a rule, active = well fitted curve in the direction sought with a large enough effect in the repeat runs; inconclusive = weak or mixed curves; inactive = no such curve, though single readings can be large; an effect the other way counts as inactive or inconclusive.

Assays:
[1] = qHTS assay to identify small molecule agonists of the RXR signaling pathway - cell viability counter screen (AID 1159529);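 note: HEK 293T cells carrying an RXR-alpha UAS beta-lactamase reporter; nearly all actives have a fitted effect of over 50% in size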
In short: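 Viability read-out for the RXR-alpha agonist qHTS: luminescent CellTiter-Glo signal after 30 min at RT. HEK 293T bla reporter cells, 2% charcoal-stripped FBS, 16 hr compound incubation; tetraoctyl ammonium bromide as cytotoxic control.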

[2] = qHTS assay to identify small molecule antagonists of the retinoid acid receptor (RAR) signaling pathway - cell viability counter screen (AID 1159551); note: nearly all actives have a fitted effect of over 35% in size
In short: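 Measured by luminescent ATP detection, viability reflects C3RL4 cells treated 6 h at 37 C with test chemicals in the presence of 1 uM (final) retinol.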

[3] = qHTS assay to identify small molecule agonists of the retinoic acid receptor (RAR) signaling pathway (AID 1159553); settings: C3RL4 RARE luciferase reporter, agonist, 6 h; activation: at 73.3 µM (top of the series)
In short: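 6 hr compound exposure (DMSO vehicle) of overnight-plated C3RL4 RARE-luc cells at 37 C; luminescence quantified after 30 min RT with luciferase reagent.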

[4] = qHTS assay to identify small molecule antagonists of the estrogen related receptor (ERR) signaling pathway from Tox21 library - cell viability counter screen (AID 1224834); note: nearly all actives have a fitted effect of over 30% in size
In short: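 Seeded ERR cells were rested 6 h at 37 C/5% CO2 before compounds, positive and negative controls or DMSO were added. Incubation continued for 17.5 h, and viability was then quantified by CellTiter-Fluor fluorescence.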

[5] = target: Luciferin 4-monooxygenase (Photinus pyralis) (UniProt P08659); assay: qHTS assay to identify small molecule inhibitors of firefly luciferase (AID 1224835); note: nearly all actives have a fitted effect of over 25% in size
Sequence of Luciferin 4-monooxygenase (Photinus pyralis) (P08659 whole entry, looked up): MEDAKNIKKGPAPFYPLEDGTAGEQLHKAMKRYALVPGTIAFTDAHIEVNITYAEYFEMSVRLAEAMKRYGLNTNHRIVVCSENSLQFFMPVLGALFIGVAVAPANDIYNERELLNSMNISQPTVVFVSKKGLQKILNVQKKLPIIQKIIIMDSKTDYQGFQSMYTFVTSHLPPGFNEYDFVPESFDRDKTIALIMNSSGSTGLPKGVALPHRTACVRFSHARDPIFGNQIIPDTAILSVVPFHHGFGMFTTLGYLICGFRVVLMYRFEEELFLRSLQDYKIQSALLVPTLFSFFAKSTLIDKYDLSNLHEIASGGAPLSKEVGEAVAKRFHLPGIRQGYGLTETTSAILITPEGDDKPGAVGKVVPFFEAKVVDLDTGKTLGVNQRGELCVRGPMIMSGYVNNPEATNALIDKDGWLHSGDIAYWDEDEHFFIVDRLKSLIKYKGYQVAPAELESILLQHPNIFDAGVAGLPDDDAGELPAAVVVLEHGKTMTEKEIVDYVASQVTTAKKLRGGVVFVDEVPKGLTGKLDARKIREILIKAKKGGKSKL
In short: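 Quantitative HTS format; KM concentrations of both substrates. Purified P. pyralis FLuc activity quantified from luminescence images.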

[6] = qHTS assay to identify small molecule agonists of the constitutive androstane receptor (CAR) signaling pathway - cell viability counter screen (AID 1224836); note: nearly all actives have a fitted effect of over 45% in size
In short: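 Multiplexed viability check: HepG2-CYP2B6-hCAR cells, 15-point compound dosing, 0.75 uM PK11195 final, 23 h at 37 C, CellTiter-Fluor fluorescence.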

[7] = qHTS assay to identify small molecule antagonists of the constitutive androstane receptor (CAR) signaling pathway - cell viability counter screen (AID 1224837); note: nearly all actives have a fitted effect of over 45% in size
In short: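 To flag cytotoxic false antagonists, HepG2 hCAR/CYP2B6-2.2kb cells were treated 23 hr with 15-concentration compound series and 50 nM CITCO at 37 C/5% CO2; CellTiter-Fluor fluorescence was the measured end point.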

[8] = target: Nuclear receptor subfamily 1 group I member 3 (Homo sapiens) (UniProt Q14994); assay: qHTS assay to identify small molecule antagonists of the constitutive androstane receptor (CAR) signaling pathway (AID 1224838);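 note: HepG2 cells stably expressing hCAR with CYP2B6 luciferase reporter stimulated by CITCO; nearly all actives have a fitted effect of over 40% in size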
Sequence of Nuclear receptor subfamily 1 group I member 3 (Homo sapiens) (Q14994 whole entry, looked up): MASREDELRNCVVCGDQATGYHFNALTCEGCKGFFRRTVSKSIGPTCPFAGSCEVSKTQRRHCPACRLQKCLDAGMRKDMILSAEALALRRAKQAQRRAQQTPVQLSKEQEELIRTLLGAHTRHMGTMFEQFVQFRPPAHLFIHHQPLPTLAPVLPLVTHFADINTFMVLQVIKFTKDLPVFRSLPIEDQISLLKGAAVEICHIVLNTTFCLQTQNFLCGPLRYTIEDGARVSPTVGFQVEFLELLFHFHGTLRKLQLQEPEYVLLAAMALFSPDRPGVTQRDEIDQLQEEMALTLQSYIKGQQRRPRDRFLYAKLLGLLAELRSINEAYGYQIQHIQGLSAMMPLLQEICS
In short: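 Human hepatoma HepG2 cells expressing hCAR and a CYP2B6 promoter (2.2 kb) luciferase construct; compound titration (15 points) with 50 nM CITCO final, 24 h at 37 C/5% CO2; luminescence via ONE-Glo after 30 min at room temperature.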

[9] = target: Nuclear receptor subfamily 1 group I member 3 (Homo sapiens) (UniProt Q14994); assay: qHTS assay to identify small molecule agonists of the constitutive androstane receptor (CAR) signaling pathway (AID 1224839);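 note: HepG2 cells stably carrying human CAR and a CYP2B6 luciferase reporter; nearly all actives have a fitted effect of over 15% in size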
In short: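 Using human hepatoma HepG2 cells engineered with hCAR and a CYP2B6-2.2kb reporter, 15-concentration compound series were incubated 24 h alongside PK11195 at 0.75 uM final, with luminescence quantified afterwards.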
% is set by controls: 0 for no effect and ±100 for the full control effect.

O=C(c1ccc2c(c1)C(=O)OC2=O)c1ccc2c(c1)C(=O)OC2=O
inactive: outcome [1] | outcome [2] | Potency [3] | Potency [4] | Potency [5] | outcome [6] | Potency [7]

COc1ccc(/C=N/NC(=O)c2ccncc2)cc1OC
inactive: outcome [1] | outcome [2] | Potency [3] | Potency [4] | Potency [5] | outcome [6] | Potency [7]

O=S1(=O)CCCC1
inactive: outcome [1] | outcome [2] | Potency [3] | Potency [4] | Potency [5] | outcome [6] | Potency [7] | Potency [8] | Potency [9]

CO[Si](CCCCl)(OC)OC
inactive: outcome [1] | outcome [2] | Potency [3] | Potency [4] | Potency [5] | outcome [6] | Potency [7] | Potency [8] | Potency [9]

CCC1Nc2cc(Cl)c(S(N)(=O)=O)cc2S(=O)(=O)N1 (stereo unspecified)
inactive: outcome [1] | outcome [2] | Potency [3] | Potency [4] | Potency [5] | outcome [6] | Potency [7]

Cc1cccc(C(=O)O)c1[N+](=O)[O-]
inactive: outcome [1] | outcome [2] | Potency [3] | Potency [4] | outcome [6] | Potency [7] | Potency [8] | Potency [9]

Nc1c(NC/C=C\COc2cc(CN3CCCCC3)ccn2)c(=O)c1=O
inactive: activity change, negative = cytotoxicity [1] 0.401% [at 15.8 µM] | activity change, negative = cytotoxicity [2] 3.28% [at 19 µM] | Potency [3] | viability change, negative = cytotoxic [4] -12.4% [at 19 µM] | activity change, negative = inhibition [5] 10.6% [at 23.6 µM] | activity, negative = inhibition [8] 4.07% [at 19 µM] | activation [9] 4% [at 19 µM]

CCCCCCCCCCCCCCCCCCN(C)C
inactive: outcome [1] | outcome [2] | Potency [3] | Potency [4] | Potency [5] | outcome [6] | Potency [7]
